The results in this text go back to ChEMBL document CHEMBL4513216, “Probing the Open Global Health Chemical Diversity Library for Multistage-Active Starting Points for Next-Generation Antimalarials” (ACS Infect Dis, 2020).

In all, about 69,000 compounds went through this assay and about 8,600 (12%) showed an effect of 50% or more. This excerpt belongs to a sample that is enriched for strong results.

In the assay the test system is Plasmodium berghei. The assay is described as follows: Screen against P. berghei liver stage (PbLuc), transformed with Luciferase, at 10uM. Format: functional, HepG2. To be noted: tested at 10 uM.
Take `O=c1c2cc3c(cc2nnn1Cc1ccccc1)OCCO3`: the INHIBITION stood at 15.1%. As to `Cc1nc(CN(C)C2CCN(CCCOc3ccc(F)cc3)C2)no1` (stereo not given), the INHIBITION is listed as -0.219%. On to `Cc1nnc(NC(=O)NCc2ccnc(N(C)C)c2)s1`, for which the INHIBITION is -39.7%. Consider `CCCNC(=O)c1cnc(N(C)C)nc1COC`, for which the INHIBITION is on record as -10.3%. For `CC(CCNC(=O)NCCc1ccc(S(N)(=O)=O)cc1)c1ccccc1` (stereo not given), the INHIBITION turned out to be 54.8%.

As for `CCC1CCCCN1CCNC(=O)N1CCN(Cc2ccon2)CC1` (stereo not given), the INHIBITION is reported as 50.8%. For `CC(=O)N1CC(c2ccnc(Nc3ccc(C)cn3)n2)C1`, the INHIBITION is given as -9.32%. With `O=C(OCC1CCN(c2ccccc2)C1)c1cscn1` (stereo not given) the figure was 51.7%; with `CCn1ccc(NC(=O)CN2C(=O)CC(C)(C)c3ccccc32)n1`, -34.9%; with `COc1cc(C2CC(=O)NCc3nc4sccn4c32)cc(OC)c1O` (stereo not given), 39.3%. For `Cc1cc(CN2C[C@@H]3COC[C@]3(CNC(=O)N(C)C)C2)no1`, the INHIBITION was determined as 45.1%. The result for `Cc1nccn1C1CCCN(C(=O)c2cnc[nH]2)C1` (stereo not given) reads -9.37%; that for `CCc1ncc(CN2CCc3nc4sc(C)cc4c(=O)n3CC2)cn1`, 13%. With `O=C(Cn1cc(Cl)cn1)N1CCCC(c2cc3ccccc3cn2)C1` (stereo not given) the figure was 24.4%. `COc1cc(C)nc(N2CCN(C(=O)c3cccc(C#N)c3)CC2)n1`: the INHIBITION was found to be 8.64%. As to `CCc1cnc(N)nc1N1CCCC2(CCOCC2)C1`, the INHIBITION was -3.77%. `COCc1nn(C(C)C)c2c1CCN(Cc1ccsc1)C2`: the INHIBITION was determined as -21.1%. The result for `CC(c1nc(C2CC2)no1)N1CCN(Cc2cccc(C#N)c2)CC1` (stereo not given) reads 60.5%; that for `CS(=O)(=O)N1CCC(C(=O)NC(Cc2ccsc2)c2ccccn2)CC1` (stereo not given), 40.9%; that for `Nc1nonc1C(=O)N1Cc2ccccc2OC2(CCOCC2)C1`, 8.72%. In the case of `O=C(O)c1cc(-c2ccncc2)cc(S(=O)(=O)N2CCCCCC2)c1`, the INHIBITION came to -8%. With `CC(C)CCn1[nH]c(CNc2ccc(Cl)cc2)nc1=O`, the INHIBITION was 40%. Consider `Cc1cnc(CN(Cc2cccc(O)c2)CC2CC2)cn1`, for which the INHIBITION was 65.9%. Consider `O=C(c1cccnc1)N1CCn2nnc(COc3cccnc3)c2C1`, for which the INHIBITION is given as 47.8%.

For the compound `Cc1ccccc1CN(CCN(C)C)Cc1ncc[nH]1`, the INHIBITION is 3.96%. As to `CN(C)C(=O)CN1C(=O)CCC12CCN(Cc1cccs1)CC2`, the INHIBITION is 9.97%.

Consider `COCCCN(Cc1cnc(N2CCCC2)nc1)C1CCN(C)CC1`, for which the INHIBITION stood at 10.3%. With `CCN(C)CC1CCN(C(=O)Nc2ccc(C)cc2)C1` (stereo not given) the figure was -45.4%; with `Cc1nc(C2CCCN(C(=O)CO)C2)cc(N2CCOCC2)n1` (stereo not given), -1.53%. On to `COc1ccccc1-c1nnc2n1N=C(N)C(C#N)S2` (stereo not given), for which the INHIBITION is 34.3%. On to `CCC1CN(CC(=O)Nc2sccc2C#N)CCO1` (stereo not given), for which the INHIBITION turned out to be 17%.

Take `O=C(CCc1ccc(F)c(F)c1)N1CCCCC1Cn1cccn1` (stereo not given): the INHIBITION came out at 21.5%. `COCCCN1CCCCC12CC(=O)N(Cc1ccccn1)C2` (stereo not given): the INHIBITION is 18.7%. With `O=S(=O)(NCC(O)c1ccoc1)c1ccc(Cl)s1` (stereo not given) the figure was 46.1%. The result for `CCCN1C[C@@H]2CC[C@H]1CN(Cc1cccc(-n3cccn3)c1)C2` reads 48.2%; that for `N#CCSCCCN1CCN(C(=O)c2ccc(Cl)cc2)CC1`, 3.47%.

Consider `Cc1ccc(CN2CCc3ncnc(-c4ccncc4)c3CC2)o1`, for which the INHIBITION is -4.32%. Turning to `CN(C)c1cc(C(F)(F)F)cc(-c2ccc(C(=O)O)cc2)n1`, the INHIBITION came out at 26.9%. Turning to `CN(Cc1nnc(C2CC2)n1C)C1CCN(CCc2cnn(C)c2)C1` (stereo not given), the INHIBITION is listed as 7.08%. The result for `O=C(CN(C1=NCCCC1)c1ccccc1)c1ccccc1` reads -13.4%; that for `COCCO[C@H]1CCN(c2ccc(C)nn2)[C@H]1Cc1cccnc1`, 5.68%; that for `CCS(=O)(=O)N1C[C@@H]2C[C@H](C(=O)N(C)C)[C@H](C1)O2`, 22.2%.

For the compound `O=C(O)c1cnc(OCC2CC2)c(Br)c1`, the INHIBITION is recorded as -4.56%. With `CC(NC(=O)N(C)Cc1ccncc1)c1cn(-c2ccccc2)nn1` (stereo not given), the INHIBITION turned out to be 60.1%. The result for `CCn1nc(C)c(C(=O)NCc2csc(C3CC3)n2)c1C` reads 76.3%. Take `CCc1cc(N[C@H]2CCC[C@H]2CO)n2nc(C)c(C)c2n1`: the INHIBITION came to 16.3%. Turning to `Cc1nc(C)c(C(=O)N2Cc3cc(F)ccc3CC2C)o1` (stereo not given), the INHIBITION amounted to -9.17%. On to `CC(O)CN1CCN(Cc2csc(-c3ncccn3)n2)CC1` (stereo not given), for which the INHIBITION came out at 60.8%. Take `Cc1ccc2c(c1)C(N(C)C)CC21CCN(CCO)CC1` (stereo not given): the INHIBITION worked out at -57.1%.

Regarding `O=C(C[S+]([O-])Cc1ccc(Cl)cc1Cl)N1CCc2sccc2C1` (stereo not given), the INHIBITION is reported as 21.8%. Regarding `Cc1nc(Nc2ncccn2)cc(C2CN(C(=O)c3cccnc3)C2)n1`, the INHIBITION was found to be 37.6%. The result for `CCn1ccnc1CN1CCCN(C(=O)c2ccsc2)CC1` reads 16.165%; that for `CCc1noc(CN(C)C(=O)c2ccnc(OC3CCC3)c2)n1`, 55.4%. In the case of `Cn1cc(-c2nc(CN3CCN(c4nccs4)CC3)cs2)cn1`, the INHIBITION is 42.7%. As for `CCOc1ncccc1NC(=O)Nc1c(C)nn(C(C)C)c1C`, the INHIBITION is listed as 56.8%.

For `c1csc(-c2noc(CNC3CCc4ncnn4C3)n2)c1` (stereo not given), the INHIBITION came out at 0.65%. With `CN(C)CCn1c(=O)n(C)c(=O)c2ccccc21`, the INHIBITION was found to be -40.3%. For `Cc1cc(CN(C)c2nc(-c3ccco3)nc3c2CCN(C)CC3)on1`, the INHIBITION is given as 30%. `c1cc(CNCC2CNc3ccnn3C2)cc(N2CCOCC2)n1` (stereo not given): the INHIBITION came out at 62.1%.

Turning to `N#Cc1ccc(C(=O)O)nc1C=Cc1cccc(Br)c1`, the INHIBITION was determined as 39.4%. `CC(C)N1CCOC(c2cc(CCO)[nH]n2)C1` (stereo not given): the INHIBITION is listed as 29.21%. For the compound `COc1ccccc1CN1CC[C@H]2C[C@@H](C(=O)N3CCCC3)O[C@H]2C1`, the INHIBITION was -16.6%. In the case of `CC(=O)N1CCc2nc(-c3ccc(F)cc3)nc(NC(C)C)c2CC1`, the INHIBITION amounted to 64.7%. `CC(=O)Nc1ccc(S(=O)(=O)NC(=O)CCC2CCCO2)cc1` (stereo not given): the INHIBITION was found to be 57.2%.

`COCc1noc(-c2ccc(N(C)Cc3ccc(C)o3)nc2)n1`: the INHIBITION is -26.7%. Regarding `Cc1n[nH]c(C)c1CN(C)C(C(=O)O)c1ccc2c(c1)OCO2` (stereo not given), the INHIBITION was determined as 11.2%. For the compound `CCC(C)C(=O)NCc1cccc(N2CCCCC2=O)c1` (stereo not given), the INHIBITION stood at 11.6%. Take `O=C(c1ccc[nH]1)N1CCC2(CC1)CC(Oc1cccnc1)CO2` (stereo not given): the INHIBITION is 22.5%. With `CN1CC[C@]2(CN(Cc3cccs3)C[C@H]2c2ccccc2)C1=O`, the INHIBITION worked out at 24.9%. Take `CSCCNc1ccc(C(=O)N(C)Cc2ccc3ccccc3n2)cn1`: the INHIBITION turned out to be 56.1%.

On to `CCS(=O)(=O)N1CCc2ccc(NC(=O)NC3CCCCC3)cc21`, for which the INHIBITION was found to be 8.41%. With `CNC(=O)CN(C)C(=O)c1cc(Cl)c(I)cc1OC`, the INHIBITION is 45.2%.

Take `c1cnc(NC[C@@H]2CCC[C@@H]3CN(Cc4cc[nH]n4)C[C@@H]32)nc1`: the INHIBITION is reported as 1.81%.

Turning to `Cc1cc(-c2nn(C)c(Cl)c2CN2CCN(C)C(C(=O)O)C2)no1` (stereo not given), the INHIBITION was determined as 59.4%. For `O=C(COCC1CC[C@H]2[C@H](CCN2c2ncccn2)O1)N1CCCC1` (stereo not given in full), the INHIBITION was determined as 7.31%.

As to `Cc1cnn(CC2CCCN2CC(=O)NC2CCOCC2)c1` (stereo not given), the INHIBITION is given as 15.3%. With `COc1ccc(C(=O)N2Cc3cc(C)ccc3OCC2CN(C)C)cc1` (stereo not given) the figure was 66.5%; with `CCN1CCN(C(=O)CCn2cccc2)CC1`, 2.69%; with `CCCc1cnc(C)nc1N1CCC(Cn2cc(CO)nn2)CC1`, 50.2%.

Regarding `CS(=O)(=O)N1C[C@H]2CCCN(Cc3ccsc3)[C@H]2C1`, the INHIBITION is listed as 21.6%. With `Cc1cc(C)c2nc(CN(C)C(C)c3ccncn3)cc(O)c2c1` (stereo not given), the INHIBITION stood at -33.3%. With `Cc1noc(C)c1CC(=O)NCC(C(C)C)N1CCOCC1` (stereo not given), the INHIBITION turned out to be 58.2%. Regarding `Cc1ccc([C@H]2CN(C(=O)CC3CCC3)C[C@@H]2N)o1`, the INHIBITION came to -92.8%. Consider `CN1CCN(C[C@@H]2OC[C@H]3CN(CCc4ccccc4)CC[C@H]32)CC1`, for which the INHIBITION turned out to be -40%. The result for `CN(C)C(=O)CO[C@H]1CN(Cc2ccsc2)[C@@H]2COC[C@H]12` reads -0.284%; that for `CN(Cc1cnn(C)c1)C(=O)NCc1ccc2c(c1)OCCO2`, -26.85%. As for `Cc1cc(C)nc(N2CCC(OCCN3CCCCC3)C2)n1` (stereo not given), the INHIBITION is 58.2%. The result for `CC(C)c1noc(C(C)N2CCN(Cc3cccs3)CC2)n1` (stereo not given) reads 15.5%; that for `O=C(Nc1ccc(Br)cc1F)c1ccc(N2CCCCC2)nn1`, 10.8%. With `O=C(c1cccs1)N1CCc2nnc(COc3cncnc3)n2CC1` the figure was 28.2%; with `CC(C)c1nnc2n1CCN(C(=O)c1cn(-c3ccccc3)nn1)C2`, 21.1%.

Consider `O=C(CN1CC(c2nc(C3CC3)no2)C1)N1CCOCC1`, for which the INHIBITION came to 29.7%. `COC(C(=O)NC1CC1)c1ccccc1` (stereo not given): the INHIBITION was -35.9%.

As for `COc1ccccc1N1CCN(C(=O)NC(C)c2nncn2C)CC1` (stereo not given), the INHIBITION came out at 9.14%. As to `COCC(=O)NCc1cc(=O)n2c(n1)CN(Cc1ccoc1)CCC2`, the INHIBITION is 36.9%. Consider `CC(CCNC(=O)NCCc1ccncc1)c1ccccc1` (stereo not given), for which the INHIBITION was 55.9%. The result for `O=C(c1cccnc1)N1CCCC2(CCN(c3ccsc3)C2=O)C1` (stereo not given) reads -33.7%.

Consider `Cc1nc(C2CCCN(C(=O)c3cccc(S(C)(=O)=O)c3)C2)no1` (stereo not given), for which the INHIBITION was 51.3%. Turning to `CCOC(=O)C(C)NC(=O)N1CCN(c2nc3ccccc3n2C)CC1` (stereo not given), the INHIBITION came out at 45%.

For the compound `O=C(Nc1ccc(N2CCCCC2)nc1)N1CCc2sccc2C1`, the INHIBITION is recorded as -10.8%. Regarding `CN1CC(C(=O)N2CCC(Oc3ccccc3Cl)CC2)CC1=O` (stereo not given), the INHIBITION is reported as 35.5%. For `CNC(=O)C1(c2cnccn2)CCCN1C(=O)c1ccc(F)cc1` (stereo not given), the INHIBITION was 3.91%. On to `Cc1cc(CNc2cc(Cl)ccc2C)no1`, for which the INHIBITION came to -4.4%.

On to `CCn1cc(Br)c(C(=O)NCc2ccccc2)n1`, for which the INHIBITION was found to be 17%. For `Cc1cnn(CC2CCCN2C(=O)c2csc(C3CC3)n2)c1` (stereo not given), the INHIBITION was -23.9%.
